This is an account of results in PubChem BioAssay (EPA / NIEHS).

Each structure is given as a SMILES string. The source made the active and inactive calls. Rule for the calls: active = hit-call score of the fitted dose curve at least 0.9, where 1 is the maximum; inactive = score below 0.9.

Assay [1] can be described thus: CEETOX_H295R_ESTRONE: CeeTox H295R High-throughput Steroidogenesis Assay for Estrone (AID 2283441). The following applies: actives raise or lower the signal. Summed up:
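Estrone secreted into medium quantified by LC-MS/MS after dansyl chloride derivatization, following 48 h chemical exposure (0.1% DMSO final) of forskolin-prestimulated (10 uM, 48 h) H295R cells; gain or loss fitted against DMSO; MTT viability in same wells.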

A short description of assay [2]: CEETOX_H295R_PROG: CeeTox H295R High-throughput Steroidogenesis Assay for Progesterone (PROG) (AID 2283442).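 For AC50: human H295R adrenal cells primed with 10 µM forskolin before dosing; progesterone secreted into medium by H295R cells measured by HPLC-MS/MS.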 The note with it: actives raise or lower the signal. Summed up: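 Steps: seed H295R cells and let them adhere overnight; prime 48 h with 10 uM forskolin; dose with compound in DMSO at 0.1% final for 48 h; extract medium steroids with MTBE; measure progesterone by LC-MS/MS. MTT viability was run in the same wells.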

Read-out in assay [3]: Tumor necrosis factor receptor superfamily member 6 (Homo sapiens) (UniProt P25445)
The assay can be described thus: LTEA_HepaRG_FAS: Life Technologies and Expression Analysis (LTEA) Assay for Fas cell surface death receptor (FAS) using HepaRG (AID 2283447). The following applies: mRNA level, 48 h; actives raise or lower the signal. Summed up: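 Differentiated HepaRG cells in serum-free induction medium were exposed 48 h to 8 half-log concentrations up to 100 uM in 0.5% DMSO, in duplicate. FAS mRNA was measured by qRT-PCR normalised to ACTB, GAPDH and POLR2A; bidirectional fit versus DMSO.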

Read-out in assay [4]: Cyclin D2 (CCND2), CCND2 (gene 894)
Briefly: LTEA_HepaRG_CCND2: Life Technologies and Expression Analysis (LTEA) Assay for Cyclin D2 (CCND2) using HepaRG (AID 2283449).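 Note: CCND2 transcript measured by TaqMan qRT-PCR and normalised to three housekeeping genes.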 The following applies: mRNA level, 48 h; actives raise or lower the signal. The procedure, abridged:
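HepaRG, 48 h dosing, 8-pt half-log curve from 100 uM, 0.5% DMSO; duplicate wells. Readout: CCND2 transcript by microfluidic qRT-PCR, housekeeping-normalised; bidirectional fit vs DMSO baseline.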

Read-out in assay [5]: Cyclin Dependent Kinase Inhibitor 1A (CDKN1A), CDKN1A (gene 1026)
Briefly: LTEA_HepaRG_CDKN1A: Life Technologies and Expression Analysis (LTEA) Assay for Cyclin Dependent Kinase Inhibitor 1A (CDKN1A) using HepaRG (AID 2283450). The note with it: mRNA level, 48 h; actives raise or lower the signal. Summed up: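 Read-out is CDKN1A mRNA by TaqMan qRT-PCR, normalized to three housekeeping genes and fitted in both directions against the DMSO baseline. Human HepaRG cells were treated 48 h with test chemicals up to 100 uM in half-log steps, 0.5% DMSO.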

Read-out in assay [6]: Cyclin D1 (CCND1), CCND1 (gene 595)
The assay can be described thus: LTEA_HepaRG_CCND1: Life Technologies and Expression Analysis (LTEA) Assay for Cyclin D1 (CCND1) using HepaRG (AID 2283451). The following applies: mRNA level, 48 h; actives raise or lower the signal. The procedure, abridged:
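HepaRG plated 48 h, medium switched to serum-free induction medium, chemicals added in duplicate (top 100 uM, half-log steps, 0.5% DMSO) for 48 h, cells lysed, RNA measured by TaqMan qRT-PCR.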

Read-out in assay [7]: catalase (CAT), CAT (gene 847)
Briefly: LTEA_HepaRG_CAT: Life Technologies and Expression Analysis (LTEA) Assay for catalase (CAT) using HepaRG (AID 2283452). The following applies: mRNA level, 48 h; actives raise or lower the signal. The procedure, abridged: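 HepaRG cells in serum-free induction medium, 0.5% DMSO vehicle, exposed 48 h in duplicate over 8 half-log concentrations from 100 uM. CAT mRNA measured by qRT-PCR, normalized to ACTB, GAPDH, POLR2A; bidirectional fit versus DMSO.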

Read-out in assay [8]: flavin-containing dimethylaniline monooxygenases 3 (FMO3), FMO3 (gene 2328)
Briefly: LTEA_HepaRG_FMO3: Life Technologies and Expression Analysis (LTEA) Assay for flavin-containing dimethylaniline monooxygenases 3 (FMO3) using HepaRG (AID 2283453).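 For AC50: differentiated human HepaRG liver cells in serum-free induction medium.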 The note with it: mRNA level, 48 h; actives raise or lower the signal. Summed up: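 FMO3 transcript quantified by TaqMan qRT-PCR against three housekeeping genes after 48 h chemical exposure of HepaRG cells. Eight-point half-log series, top 100 uM, 0.5% DMSO vehicle; phenobarbital 1mM induction control; up- or down-regulation fitted.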

Read-out in assay [9]: CFLAR gene, CFLAR (gene 8837)
Briefly: LTEA_HepaRG_CFLAR: Life Technologies and Expression Analysis (LTEA) Assay for CFLAR gene using HepaRG (AID 2283455). The note with it: mRNA level, 48 h; actives raise or lower the signal. The procedure, abridged:
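qRT-PCR read-out (Fluidigm/TaqMan) of CFLAR mRNA, normalized to three housekeeping genes, in differentiated human HepaRG cells after 48 h chemical exposure; 8-point half-log series from 100 uM in 0.5% DMSO; bidirectional curve fitting versus DMSO.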

Read-out in assay [10]: Forkhead box O1 (FOXO1), FOXO1 (gene 2308)
Briefly: LTEA_HepaRG_FOXO1: Life Technologies and Expression Analysis (LTEA) Assay for Forkhead box O1 (FOXO1) using HepaRG (AID 2283456). The following applies: mRNA level, 48 h; actives raise or lower the signal. The procedure, abridged:
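HepaRG, 48 h exposure, 8-pt half-log series from 100 uM in 0.5% DMSO, duplicates; Fluidigm qRT-PCR mRNA, housekeeping-normalised; bidirectional fit vs DMSO baseline.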

Read-out in assay [11]: growth arrest and DNA damage 45 (GADD45A), GADD45A (gene 1647)
Briefly: LTEA_HepaRG_GADD45A: Life Technologies and Expression Analysis (LTEA) Assay for growth arrest and DNA damage 45 (GADD45A) using HepaRG (AID 2283458). The following applies: mRNA level, 48 h; actives raise or lower the signal. Summed up:
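Transcript induction or loss, quantified by TaqMan qRT-PCR against three housekeeping genes, is the read-out. HepaRG cells received chemicals for 48 h across eight half-log concentrations from 100 uM in 0.5% DMSO; gain and loss fitted relative to DMSO.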

Read-out in assay [12]: Forkhead box O3 (FOXO3), FOXO3 (gene 2309)
Briefly: LTEA_HepaRG_FOXO3: Life Technologies and Expression Analysis (LTEA) Assay for Forkhead box O3 (FOXO3) using HepaRG (AID 2283459). The note with it: mRNA level, 48 h; actives raise or lower the signal. The procedure, abridged: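 qRT-PCR readout of FOXO3 transcript, normalized to three housekeeping genes (ACTB, GAPDH, POLR2A); gain or loss fitted against 0.5% DMSO vehicle. HepaRG cells, 48 h chemical exposure, 8-point half-log series, top 100 uM.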

Read-out in assay [13]: ABC Transporter (ABCB1), ABCB1 (gene 5243)
Briefly: LTEA_HepaRG_ABCB1: Life Technologies and Expression Analysis (LTEA) Assay for ABC Transporter (ABCB1) using HepaRG (AID 2283460). The note with it: mRNA level, 48 h; actives raise or lower the signal. Summed up:
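HepaRG, 48 h exposure, 8-pt half-log series from 100 uM, 0.5% DMSO vehicle, duplicates. Readout: ABCB1 transcript by Fluidigm TaqMan qRT-PCR, housekeeping-normalized; bidirectional curve fit vs DMSO baseline.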

Assay [14] is described as follows: CEETOX_H295R_ESTRADIOL: CeeTox H295R High-throughput Steroidogenesis Assay for Estradiol (AID 2283440).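 Note: estradiol secreted into medium quantified by LC-MS/MS after dansyl derivatisation.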 The note with it: actives raise or lower the signal. The procedure, abridged:
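Estradiol secreted into the medium was measured by tandem mass spectrometry after liquid-liquid extraction and dansylation. Human H295R cells had been forskolin-primed (10 uM, 48 h) before a 48 h chemical exposure with 0.1% DMSO.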

Read-out in assay [15]: Fatty acid synthase (Homo sapiens) (UniProt P49327)
Briefly: LTEA_HepaRG_FASN: Life Technologies and Expression Analysis (LTEA) Assay for Fatty Acid Synthase (FASN) using HepaRG (AID 2283448).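 For AC50: differentiated human HepaRG liver cells in serum-free induction medium.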 The following applies: mRNA level, 48 h; actives raise or lower the signal. The procedure, abridged:
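Cells were plated, cultured 48 h, switched to serum-free induction medium, then dosed in duplicate (max 100 uM, half-log dilutions, 0.5% DMSO) for 48 h. RNA was then isolated and FASN quantified by qRT-PCR.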

Read-out in assay [16]: Cytochrome P450 (CYP1A1), CYP1A1 (gene 1543)
The assay can be described thus: LTEA_HepaRG_CYP1A1: Life Technologies and Expression Analysis (LTEA) Assay for Cytochrome P450 (CYP1A1) using HepaRG (AID 2283454). The following applies: mRNA level, 48 h; actives raise or lower the signal. The procedure, abridged:
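HepaRG, 48 h post-plating switched to serum-free induction medium; 8-pt conc-response (top 100 uM, half-log, 0.5% DMSO), duplicates, 48 h. Lysis in RLT, TaqMan qRT-PCR for CYP1A1; gain or loss vs DMSO.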

Sequence of Fatty acid synthase (Homo sapiens) (P49327 whole entry, looked up): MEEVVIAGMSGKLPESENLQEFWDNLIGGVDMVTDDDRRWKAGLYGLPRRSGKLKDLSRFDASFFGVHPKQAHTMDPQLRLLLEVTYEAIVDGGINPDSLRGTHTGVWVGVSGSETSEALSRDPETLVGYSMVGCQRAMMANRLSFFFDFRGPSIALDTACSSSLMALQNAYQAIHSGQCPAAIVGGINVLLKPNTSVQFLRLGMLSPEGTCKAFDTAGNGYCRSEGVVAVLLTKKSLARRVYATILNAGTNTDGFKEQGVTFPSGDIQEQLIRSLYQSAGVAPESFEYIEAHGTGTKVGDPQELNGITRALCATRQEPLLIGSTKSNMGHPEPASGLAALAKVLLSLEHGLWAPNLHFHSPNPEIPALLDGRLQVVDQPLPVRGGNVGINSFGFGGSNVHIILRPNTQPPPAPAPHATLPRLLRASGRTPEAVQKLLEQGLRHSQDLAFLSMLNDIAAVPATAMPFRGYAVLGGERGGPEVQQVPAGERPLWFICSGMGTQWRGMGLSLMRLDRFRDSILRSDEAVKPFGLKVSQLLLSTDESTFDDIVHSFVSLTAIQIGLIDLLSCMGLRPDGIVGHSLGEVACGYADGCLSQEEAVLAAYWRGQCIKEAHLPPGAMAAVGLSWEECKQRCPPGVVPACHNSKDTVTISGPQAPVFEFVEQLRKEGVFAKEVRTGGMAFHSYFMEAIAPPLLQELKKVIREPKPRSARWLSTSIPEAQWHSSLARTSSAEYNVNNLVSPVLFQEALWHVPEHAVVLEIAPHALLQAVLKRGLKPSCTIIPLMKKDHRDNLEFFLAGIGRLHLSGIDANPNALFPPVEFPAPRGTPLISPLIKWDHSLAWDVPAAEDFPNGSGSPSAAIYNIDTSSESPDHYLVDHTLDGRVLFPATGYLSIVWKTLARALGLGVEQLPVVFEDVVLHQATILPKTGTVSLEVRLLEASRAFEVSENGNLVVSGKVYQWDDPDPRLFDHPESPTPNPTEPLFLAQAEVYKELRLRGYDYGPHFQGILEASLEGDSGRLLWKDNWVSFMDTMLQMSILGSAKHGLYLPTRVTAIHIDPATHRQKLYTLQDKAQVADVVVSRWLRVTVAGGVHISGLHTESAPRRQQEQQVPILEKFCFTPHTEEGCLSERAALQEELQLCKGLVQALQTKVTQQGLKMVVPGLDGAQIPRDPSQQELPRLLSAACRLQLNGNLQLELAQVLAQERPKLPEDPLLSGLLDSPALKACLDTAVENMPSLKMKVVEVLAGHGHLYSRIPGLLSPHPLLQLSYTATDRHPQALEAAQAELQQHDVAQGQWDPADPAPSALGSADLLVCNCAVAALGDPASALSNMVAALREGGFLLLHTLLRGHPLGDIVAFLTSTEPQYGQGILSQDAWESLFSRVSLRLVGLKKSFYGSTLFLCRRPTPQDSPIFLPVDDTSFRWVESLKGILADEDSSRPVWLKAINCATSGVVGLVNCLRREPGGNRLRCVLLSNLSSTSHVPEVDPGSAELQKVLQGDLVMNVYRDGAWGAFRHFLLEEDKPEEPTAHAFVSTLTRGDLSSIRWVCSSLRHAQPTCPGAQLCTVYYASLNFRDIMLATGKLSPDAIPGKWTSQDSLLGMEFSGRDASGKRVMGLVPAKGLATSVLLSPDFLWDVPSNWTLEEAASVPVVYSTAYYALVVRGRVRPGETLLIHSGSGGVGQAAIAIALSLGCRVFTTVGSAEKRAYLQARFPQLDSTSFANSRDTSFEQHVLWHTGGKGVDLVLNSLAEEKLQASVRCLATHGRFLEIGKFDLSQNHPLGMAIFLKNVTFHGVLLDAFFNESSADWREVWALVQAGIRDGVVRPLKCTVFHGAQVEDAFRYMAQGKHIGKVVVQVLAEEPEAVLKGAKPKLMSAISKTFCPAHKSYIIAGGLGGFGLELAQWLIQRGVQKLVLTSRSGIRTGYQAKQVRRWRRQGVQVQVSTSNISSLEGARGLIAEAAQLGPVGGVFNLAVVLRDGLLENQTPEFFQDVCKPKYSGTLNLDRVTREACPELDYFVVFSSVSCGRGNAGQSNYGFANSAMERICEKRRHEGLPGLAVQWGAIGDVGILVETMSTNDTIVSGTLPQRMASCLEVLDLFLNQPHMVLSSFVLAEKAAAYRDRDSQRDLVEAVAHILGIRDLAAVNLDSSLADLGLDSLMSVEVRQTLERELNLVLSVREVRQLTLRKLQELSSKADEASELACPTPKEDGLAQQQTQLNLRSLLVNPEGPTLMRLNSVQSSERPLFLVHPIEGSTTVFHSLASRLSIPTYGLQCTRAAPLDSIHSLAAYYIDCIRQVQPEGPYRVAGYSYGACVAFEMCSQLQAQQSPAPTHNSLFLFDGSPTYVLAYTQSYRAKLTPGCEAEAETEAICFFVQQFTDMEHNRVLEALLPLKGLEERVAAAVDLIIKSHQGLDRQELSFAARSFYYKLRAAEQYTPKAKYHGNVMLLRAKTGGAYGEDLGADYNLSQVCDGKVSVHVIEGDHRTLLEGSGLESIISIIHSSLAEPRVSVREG

As to `Cc1ncc([C@@H](CCCCCCc2ccc3c(n2)NCCC3)CC(=O)O)cn1`, the outcome in assay [1], in [3], in assay [4], in assay [5], in assay [6] and in [7] was inactive. Also, the molecule was classed as inactive in assay [8], in [9], in assay [10], in assay [11], in [12] and in assay [13]. Besides, the AC50 in assay [2] was 12.5 µM (active).
`CCOc1ccc2[nH]cc(C(=O)NCc3ccccc3)c(=O)c2n1`: the result in assay [14], in [1], in assay [2], in assay [3], in [15] and in [4] was inactive. The molecule was classed as inactive in [5], in assay [7], in assay [10], in [11], in assay [12] and in assay [13]. For the same molecule, the AC50 in assay [8] was 79.6 µM (active); in assay [16], 34 µM (active).
As for `CCCCCCCC/C=C\CCCCCCCC(=O)OC[C@@H](O)[C@H]1OC[C@H](O)[C@H]1O`, the molecule was classed as inactive in assay [3], in assay [15], in assay [4], in assay [5], in assay [7] and in assay [8]. Moreover, the molecule was classed as inactive in [9], in [10], in assay [11], in assay [12] and in [13].
As to `CCCCCCCC1CCC(=O)O1` (configuration not stated), the molecule was classed as inactive in assay [14], in [1], in assay [2], in assay [3], in [4] and in assay [5]. In addition, the molecule was called inactive in assay [6], in assay [7], in assay [8], in assay [10], in assay [11] and in [12].
Regarding `CC(=O)c1ccccc1`, the result in assay [3], in assay [4], in assay [5], in [7], in [8] and in [10] was inactive. The result in [11], in [12] and in [13] was inactive.
`COS(C)(=O)=O`: the call in [3], in assay [4], in [5], in assay [6], in [7] and in [8] was inactive. For the same molecule, the result in [10], in [11], in [12] and in [13] was inactive.
Consider `COc1cc(C(C)C)c2c(c1)S(=O)(=O)N(COc1cc(=O)n3cccc(OCCN4CCCCC4)c3n1)C2=O`, for which the molecule was called inactive in assay [3], in assay [5], in [10] and in assay [11]. For the same molecule, the AC50 in assay [15] is 20.7 µM (active); in [7], 19.4 µM (active); in assay [8] it was 23 µM (active); in assay [12], 19.4 µM (active); in assay [13] it was 21.3 µM (active).
In the case of `OCC(CO)(CO)CO`, the call in assay [3], in assay [5], in assay [7], in [8], in assay [9] and in assay [10] was inactive. For the same molecule, the result in assay [11], in [12] and in [13] was inactive.
As for `OC(Cn1cncn1)(Cn1cncn1)c1ccc(F)cc1F`, the molecule was called inactive in assay [3], in [4], in assay [5], in [6], in [7] and in assay [8]. Further, the call in [10], in assay [11], in [12] and in [13] was inactive.
